Assay results: PubChem BioAssay (NCATS)
Results filed as inconclusive are left out. A number with no mark means an inactive call. The source made the active and inactive calls. The call rests on the fitted dose curve; in most records, active means well fitted curve in the direction sought with a large enough effect; inconclusive means small, poorly fitted or top-dose-only effect, or another doubt; inactive means no such curve, though single readings can be large; an effect the other way counts as inactive or inconclusive.

Assays:
MKL-2 = assay: qHTS assay to identify novel small-molecules to repurpose for Merkel cell carcinoma treatment (AID 1296009); details: MCC and control cell lines, CellTiter-Glo viability, 72 h; series mostly up to 46 µM; further: nearly all actives have a fitted effect of over 60% in size
Procedure, shortened: (§1)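 Cell viability, measured as CellTiter-Glo luminescence, was normalized between DMSO and no-cell wells. The cells had been exposed to 8- or 11-point compound dilutions for 72 hr at 37 degree celsius.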

UISO = assay: as above; details: MCC and control cell lines, CellTiter-Glo viability, 72 h; series mostly up to 46 µM
Procedure, shortened: as §1

WaGa = assay: as above; details: MCC and control cell lines, CellTiter-Glo viability, 72 h; series mostly up to 46 µM
Procedure, shortened: as §1

C33A = assay: Primary qHTS to identify gynecologic anti-cancer compounds using libraries of approved drugs and bioactive compounds (AID 1345084); details: Gynecologic cancer cell panel viability, ATPlite luminescence, 48 h; series mostly up to 57.5 µM; further: nearly all actives have a fitted effect of over 55% in size
Procedure, shortened: (§2)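 Five-point cytotoxicity, 48 h drug exposure at 37 C, 5% CO2, on cells seeded 16 h beforehand. ATP content read by ATPlite luminescence.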

CASKI = assay: as above; details: Gynecologic cancer cell panel viability, ATPlite luminescence, 48 h; series mostly up to 57.5 µM
Procedure, shortened: as §2

HeLa = assay: as above; details: Gynecologic cancer cell panel viability, ATPlite luminescence, 48 h; series mostly up to 57.5 µM
Procedure, shortened: as §2

Hek293T = assay: as above; details: Gynecologic cancer cell panel viability, ATPlite luminescence, 48 h, control line for the selectivity index; series mostly up to 57.5 µM
Procedure, shortened: as §2

Es-2 = assay: as above; details: Gynecologic cancer cell panel viability, ATPlite luminescence, 48 h; series mostly up to 57.5 µM
Procedure, shortened: as §2

CAOV3 = assay: as above; details: Gynecologic cancer cell panel viability, ATPlite luminescence, 48 h; series mostly up to 57.5 µM
Procedure, shortened: as §2
Potency means the concentration at half of the fitted maximal effect.

Structure (SMILES) | Potency (MKL-2) | Potency (UISO) | Potency (WaGa) | Potency (C33A) | Potency (CASKI) | Potency (HeLa) | Potency (Hek293T) | Potency (Es-2) | Potency (CAOV3)
O=C(O)Cn1nnc(-c2cc(N3CCC(Oc4cc(F)ccc4Br)CC3)no2)n1 | inactive | inactive | inactive | inactive | inactive | inactive | inactive | – | –
COc1cccc2c(NCc3ccccc3)nc(-n3c(N)nc4ccccc43)nc12 | 4.69 µM (active) | 6.62 µM (active) | 9.35 µM (active) | 28.2 µM (active) | 25.1 µM (active) | 25.1 µM (active) | – | – | –
COc1cc(Nc2ncc(F)c(Nc3ccc4c(n3)N(COP(=O)(O)O)C(=O)C(C)(C)O4)n2)cc(OC)c1OC | inactive | inactive | inactive | – | 17.8 µM (active) | 3.55 µM (active) | – | – | –
COc1cc(-c2nn(C3CCC(N4CCN(C(C)=O)CC4)CC3)c3ncnc(N)c23)ccc1NC(=O)c1cc2ccccc2n1C (configuration not stated) | inactive | 18.7 µM (active) | – | inactive | – | inactive | inactive | inactive | –
Cc1cc(Nc2cc(N3CCN(C)CC3)nc(Sc3ccc(NC(=O)C4CC4)cc3)n2)n[nH]1 | inactive | inactive | – | inactive | – | – | – | inactive | –
CC[C@@]1(O)C(=O)OCc2c1cc1n(c2=O)Cc2cc3cc(O)ccc3nc2-1 | 0.264 µM (active) | 0.0743 µM (active) | 0.0187 µM (active) | 0.794 µM (active) | 0.398 µM (active) | – | 1.26 µM (active) | 0.355 µM (active) | –
COc1ccc(-c2cc3c(C)nc(N)nc3n(C3CCC(OCCO)CC3)c2=O)cn1 (configuration not stated) | 0.166 µM (active) | 0.166 µM (active) | 2.09 µM (active) | – | 1.41 µM (active) | 7.94 µM (active) | 1.41 µM (active) | 2.51 µM (active) | –
Nc1cc(C(F)(F)F)c(-c2cc(N3CCOCC3)nc(N3CCOCC3)n2)cn1 | inactive | 1.66 µM (active) | – | 15.8 µM (active) | 3.55 µM (active) | 3.98 µM (active) | 3.16 µM (active) | 6.31 µM (active) | –
COc1cc(C)c(Sc2cnc(NC(=O)c3ccc(CNC(C)C(C)C)cc3)s2)cc1C(=O)N1CCN(C(C)=O)CC1 (configuration not stated) | inactive | 18.7 µM (active) | – | inactive | – | – | inactive | inactive | –
Cc1cnc(Nc2ccc(F)cc2Cl)nc1-c1c[nH]c(C(=O)N[C@H](CO)c2cccc(Cl)c2)c1 | 14.8 µM (active) | 2.64 µM (active) | – | – | 25.1 µM (active) | 31.6 µM (active) | – | 20 µM (active) | –
COc1cc2c(Nc3ccc(NC(=O)c4ccccc4)cc3)ncnc2cc1OCCCN1CCOCC1 | inactive | inactive | – | 25.1 µM (active) | – | – | inactive | inactive | –
CC(C)c1nn(-c2c(Cl)cccc2Cl)c2nc(Cc3ccc(OCCO)cc3)[nH]c(=O)c12 | 0.105 µM (active) | 0.105 µM (active) | – | 0.282 µM (active) | 0.501 µM (active) | – | – | – | 0.158 µM (active)
OCCCNc1cc(-c2ccnc(Nc3cccc(Cl)c3)n2)ccn1 | 0.296 µM (active) | 0.148 µM (active) | – | 0.562 µM (active) | 0.398 µM (active) | 0.158 µM (active) | 0.199 µM (active) | 0.224 µM (active) | –
Cc1cc(N2CCOCC2)cc2[nH]c(-c3c(NC[C@@H](O)c4cccc(Cl)c4)cc[nH]c3=O)nc12 | inactive | 1.32 µM (active) | – | inactive | – | – | – | inactive | –
Cc1c(CN2CCN(S(C)(=O)=O)CC2)sc2c(N3CCOCC3)nc(-c3cnc(N)nc3)nc12 | 0.118 µM (active) | 0.264 µM (active) | – | 1.58 µM (active) | 0.708 µM (active) | 2 µM (active) | 0.501 µM (active) | – | –
CC(=O)SC[C@@H](C)C(=O)N1CCC[C@H]1C(=O)N[C@@H](Cc1ccccc1)C(=O)O | inactive | inactive | inactive | inactive | inactive | inactive | inactive | inactive | –
CCn1cc(-c2ccnc3[nH]c(-c4cccc(CN(C)C)c4)cc23)c(-c2ccc(NC(=O)N(C)C)cc2)n1 | 8.33 µM (active) | 13.2 µM (active) | 0.0469 µM (active) | inactive | – | – | inactive | – | –
CCn1nnc2c(N3CCOCC3)nc(-c3ccc(NC(=O)Nc4ccc(C(=O)N5CCN(C)CC5)cc4)cc3)nc21 | 0.0105 µM (active) | 0.0332 µM (active) | – | inactive | 0.251 µM (active) | – | 0.631 µM (active) | 1.12 µM (active) | –
CC(C)c1cc(-c2n[nH]c(=O)n2-c2ccc3c(ccn3C)c2)c(O)cc1O | inactive | 0.372 µM (active) | – | – | – | inactive | 0.316 µM (active) | – | inactive
Cc1ccc(CN2CCNCC2)cc1NC(=O)CNc1ccc(F)c(F)c1 | inactive | inactive | inactive | inactive | inactive | inactive | inactive | inactive | –
c1ccc2c(CCNc3ccc(Nc4ccncc4)cc3)c[nH]c2c1 | 5.9 µM (active) | 13.2 µM (active) | 7.43 µM (active) | – | – | inactive | – | – | –
